# Experimental data from PubChem BioAssay (NCATS).
# Inconclusive results are not listed. More than one record can exist for a structure, and the calls need not agree. Active and inactive are the calls of the source. Unless noted, calls come from the whole dose curve.
# Experiments:
# [1] = Cytotoxicity counterscreen for inhibitors of SARS-CoV-2 cell entry (AID 1645845); note: nearly all actives have a fitted effect of over 50% in size; note: potency is the fitted concentration of half-maximal effect
# Method in brief: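 48 h compound treatment (after 1 h preincubation), HEK293-ACE2 cells, 37 C/5% CO2; ATP luminescence endpoint; normalized to cell wells and media blanks.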
# [2] = Primary qHTS to identify inhibitors of SARS-CoV-2 cell entry (AID 1645846); note: nearly all actives have a fitted effect of over 45% in size; note: potency is the fitted concentration of half-maximal effect
# Method in brief: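 HEK293 cells stably expressing human ACE2, pre-treated 1 h with compound, then infected with MLV particles pseudotyped with Wuhan-Hu-1 spike (C-terminal 19-aa truncation). Luciferase luminescence after 48 h at 37 °C, normalised to spike PP and bald PP.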
# [3] = molecular target: Papain (Carica papaya) (UniProt P00784); experiment: Primary qHTS assay for inhibitors of the protease papain (AID 1645873; active = well fitted curve in the direction sought with a large enough effect; an effect the other way counts as inactive or inconclusive;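 note: papain turnover of Z-FR-AMC read as the AMC fluorescence gain over 10 min; % is set by controls: 0 for no effect and ±100 for the full control effect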)
# [4] = Primary qHTS for inhibitors of nuclear receptor binding SET domain protein 2 (NSD2) in an isogenic RCH-ACV NSD2 p.E1099K mutant (9B) (AID 1645876; active = well fitted curve in the direction sought with a large enough effect; an effect the other way counts as inactive or inconclusive; note: nearly all actives have a fitted effect of over 70% in size; note: potency is the fitted concentration of half-maximal effect)
# [5] = Primary qHTS for inhibitors of nuclear receptor binding SET domain protein 2 (NSD2) in an RCH-ACV wild type WT cells (2C) (AID 1645877; active = well fitted curve in the direction sought with a large enough effect; an effect the other way counts as inactive or inconclusive; note: nearly all actives have a fitted effect of over 70% in size; note: potency is the fitted concentration of half-maximal effect)
# [6] = VSVG counterscreen qHTS to identify inhibitors of SARS-CoV-2 cell entry (AID 1645847); note: nearly all actives have a fitted effect of over 65% in size; note: potency is the fitted concentration of half-maximal effect; for activity change, negative = inhibition: % is set by controls: 0 for no effect and ±100 for the full control effect
# Method in brief: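 HEK293-ACE2 cells (Expi293F, human ACE2) pretreated 1 h with compound, then infected with MLV-based VSV-G pseudotyped particles for 48 h at 37 C; luciferase luminescence normalized to VSV-G PP and bald PP wells.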
# [7] = activity change, negative = inhibition: at 57.1 µM (top of the series) unless noted
# Chain of Papain (Carica papaya) (P00784 whole entry, looked up, the tested form may be a part): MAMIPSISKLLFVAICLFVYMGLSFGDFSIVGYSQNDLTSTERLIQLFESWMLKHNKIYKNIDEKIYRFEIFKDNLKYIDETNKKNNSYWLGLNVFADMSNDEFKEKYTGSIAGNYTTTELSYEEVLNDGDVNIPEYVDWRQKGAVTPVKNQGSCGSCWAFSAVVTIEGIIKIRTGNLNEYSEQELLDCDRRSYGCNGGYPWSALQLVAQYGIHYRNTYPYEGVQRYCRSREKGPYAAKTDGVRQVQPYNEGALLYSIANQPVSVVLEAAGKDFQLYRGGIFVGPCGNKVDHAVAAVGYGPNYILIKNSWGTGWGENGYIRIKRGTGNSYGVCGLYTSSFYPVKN
smiles,measurement,setting,value
N#Cc1ccc(NC(=O)Nc2ccccc2Br)c2n[nH]nc12,Potency,[1],inactive
same,Potency,[2]; [7],inactive
CN(C)c1ccc(C2Nc3ccc4ccccc4c3C3=C2C(=O)CC(C)(C)C3)cc1Br (centres undefined),Potency,[1],inactive
same,"activity change, negative = inhibition",[2]; [7],-8.04%
CC(C)[C@H](CO)Nc1nc(Nc2ccc(C(=O)O)c(Cl)c2)c2ncn(C(C)C)c2n1,Potency,[1],inactive
same,"activity change, negative = inhibition",[2]; [7],-17.7%
O=C(N[C@H]1CN2CCC1CC2)c1ccc(Cl)cc1,Potency,[1],inactive
same,"activity change, negative = inhibition",[2]; [7],4.38%
same,Potency,[3],inactive
same,Potency,[4],inactive
same,Potency,[5],inactive
CCOP(=O)(OCC)C(C)NC(=O)N(CCCl)N=O (centres undefined),Potency,[1],inactive
same,Potency,[2]; [7],inactive
same,"activity change, negative = inhibition",[2]; [7],-18.4%
same,Potency,[4],inactive
same,Potency,[5],inactive
Cc1nc(N)sc1-c1ccnc(Nc2ccc(N3CCOCC3)cc2)n1,Potency,[1],3.16 µM (active)
same,Potency,[2]; [7],3.16 µM (active)
COC(=O)c1ccc2c(C(=Nc3ccc(N(C)C(=O)CN4CCN(C)CC4)cc3)c3ccccc3)c(O)[nH]c2c1,Potency,[1],inactive
same,Potency,[2]; [7],17.8 µM (active)
same,"activity change, negative = inhibition",[2]; [7],-18.4%
COc1cc(Nc2ncc3c(n2)-c2ccc(Cl)cc2C(c2c(F)cccc2OC)=NC3)ccc1C(=O)O,Potency,[1],inactive
same,"activity change, negative = inhibition",[2]; [7],-83%
same,Potency,[6],0.108 µM (active)
COc1ccc(-c2c(-c3ccc(O)cc3O)n[nH]c2C)cc1,Potency,[1],inactive
same,"activity change, negative = inhibition",[2]; [7],-56.7%
same,Potency,[6],12.4 µM (active)
c1ccc(-c2nn3c(c2-c2ccnc4cc(OCCN5CCOCC5)ccc24)CCC3)nc1,Potency,[1],inactive
same,"activity change, negative = inhibition",[2]; [7],3.16%
CC(C)C[C@H](NC(=O)[C@@H](O)[C@H](N)Cc1ccccc1)C(=O)O,Potency,[1],inactive
same,"activity change, negative = inhibition",[2]; [7],-29.5%
NC1=NC(=O)N2CC12 (centres undefined),Potency,[1],inactive
same,"activity change, negative = inhibition","[2]; SARS-CoV-2 pseudovirus cell entry assay, luminescence, at 57.1 µM (top of the series)",-95.3%
same,"activity change, negative = inhibition","[2]; SARS-CoV-2 pseudovirus cell entry assay, luminescence, at 114 µM (top of the series)",-13.1%
same,Potency,[4],inactive
same,Potency,[5],inactive
COc1c(Cl)cc2c([nH]c3cnccc32)c1NC(=O)c1cccnc1C,Potency,[1],inactive
same,"activity change, negative = inhibition",[2]; [7],-30.2%
same,Potency,[6],inactive
COc1ccc(C(=O)c2c(C)n(CCN3CCOCC3)c3cc(I)ccc23)cc1,Potency,[1],inactive
same,"activity change, negative = inhibition",[2]; [7],-80.5%
same,Potency,[6],30.4 µM (active)
same,Potency,[4],18.6 µM (active)
same,Potency,[5],14.8 µM (active)
COc1cc([C@@H]2c3cc4c(cc3[C@@H](O)C3COC(=O)C32)OCO4)cc(OC)c1O (some centres undefined),Potency,[1],inactive
same,Potency,[6],0.541 µM (active)
same,Potency,[4],0.417 µM (active)
same,Potency,[5],0.372 µM (active)
COc1cc2nc(-c3ccc(N4CCN(C)CC4)cc3)nc(NCCN3CCOCC3)c2cc1OC,"activity change, negative = inhibition",[2]; [7],-14.2%
